Results filed as inconclusive are left out. For some assays here: Potency and affinity values are given separately. Active and inactive are the calls of the source. Unless noted, the rule behind the calls is not given here.
How the values were obtained:
[1] = antimalarial activity against Dd2 strain (AID 2302;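 active = growth inhibition above 50% at the single 2 µM test dose, taken to imply half-maximal potency below 2 µM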;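 note: 0% = DMSO untreated growth and 100% = chloroquine plus artemisinin killed control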); conditions: P. falciparum Dd2 in RBCs, LDH growth readout, 72 h; at 2 µM; stronger effect = higher value
[2] = human hepatoma cell viability loss – ATP luminescence, cytotoxicity control for P. falciparum antimalarial project, primary screen (AID 2303;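 active = inhibition above 50%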;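 note: 0% = DMSO wells and 100% = digitonin-killed cells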); conditions: HepG2 viability, 24-48 h, at 10 µM, stronger effect = higher value
[3] = target: L-lactate dehydrogenase (Plasmodium falciparum (isolate CDC / Honduras)) (UniProt Q27743); experiment: PfLDH activity inhibition – cell lysate, 3D7 strain, counter-screen for P. falciparum growth inhibition project (AID 2304);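 note: 0% = vehicle and 100% = reference inhibitor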; conditions: P. falciparum 3D7 crude extract, LDH APAD/NBT absorbance; at 2 µM; stronger effect = higher value
Sequence of L-lactate dehydrogenase (Plasmodium falciparum (isolate CDC / Honduras)) (Q27743 whole entry, looked up): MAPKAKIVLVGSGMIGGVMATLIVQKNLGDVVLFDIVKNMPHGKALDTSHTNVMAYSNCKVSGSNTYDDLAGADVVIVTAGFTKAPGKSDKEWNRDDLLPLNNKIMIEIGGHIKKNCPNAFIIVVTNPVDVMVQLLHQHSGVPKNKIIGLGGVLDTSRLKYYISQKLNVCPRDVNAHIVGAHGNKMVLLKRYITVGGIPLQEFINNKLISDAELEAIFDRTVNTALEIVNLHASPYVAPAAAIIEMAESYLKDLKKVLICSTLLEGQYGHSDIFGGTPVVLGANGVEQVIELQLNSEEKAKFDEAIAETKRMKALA

[4] = inhibition of 3D7 malaria parasite growth – strain 3D7 (AID 2306);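 note: 0% = DMSO wells and 100% = chloroquine plus artemisinin control wells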; conditions: P. falciparum 3D7 erythrocytic growth, LDH absorbance, 72 h; at 2 µM; stronger effect = higher value
[5] = target: Calcium-dependent protein kinase 1 (Plasmodium falciparum (isolate 3D7)) (UniProt P62344); experiment: PfCDPK1 kinase inhibitors, biochemical, TCAMS library (AID 1159585; cut-off not given, nearly all actives have IC50 up to about 0.98 µM;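 note: inhibitors leave more ATP so luminescence rises with inhibition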); conditions: recombinant PfCDPK1, Kinase-Glo ATP depletion luminescence
Sequence of Calcium-dependent protein kinase 1 (Plasmodium falciparum (isolate 3D7)) (P62344 whole entry, looked up): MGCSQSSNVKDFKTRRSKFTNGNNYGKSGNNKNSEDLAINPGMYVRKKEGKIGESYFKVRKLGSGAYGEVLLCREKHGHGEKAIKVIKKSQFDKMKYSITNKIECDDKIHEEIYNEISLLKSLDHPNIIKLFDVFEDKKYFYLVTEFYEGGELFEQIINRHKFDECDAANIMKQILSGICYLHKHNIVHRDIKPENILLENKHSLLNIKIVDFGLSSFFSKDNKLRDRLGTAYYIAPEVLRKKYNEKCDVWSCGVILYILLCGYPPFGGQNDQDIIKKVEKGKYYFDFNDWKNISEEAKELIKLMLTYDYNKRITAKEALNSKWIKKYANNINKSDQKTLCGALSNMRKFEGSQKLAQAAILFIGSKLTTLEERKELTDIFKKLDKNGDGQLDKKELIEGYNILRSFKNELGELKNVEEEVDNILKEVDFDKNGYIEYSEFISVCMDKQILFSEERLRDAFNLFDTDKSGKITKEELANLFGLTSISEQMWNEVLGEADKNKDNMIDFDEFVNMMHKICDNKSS

[6] = target: Plasmodium falciparum protein kinase 6 (PK6, PF3D7_1337100) (UniProt Q8IDW1); experiment: PfPK6 kinase inhibitors, biochemical, TCAMS library (AID 1159586); conditions: recombinant PfPK6, Kinase-Glo ATP depletion luminescence
Sequence of Plasmodium falciparum protein kinase 6 (PK6, PF3D7_1337100) (Q8IDW1 1-305): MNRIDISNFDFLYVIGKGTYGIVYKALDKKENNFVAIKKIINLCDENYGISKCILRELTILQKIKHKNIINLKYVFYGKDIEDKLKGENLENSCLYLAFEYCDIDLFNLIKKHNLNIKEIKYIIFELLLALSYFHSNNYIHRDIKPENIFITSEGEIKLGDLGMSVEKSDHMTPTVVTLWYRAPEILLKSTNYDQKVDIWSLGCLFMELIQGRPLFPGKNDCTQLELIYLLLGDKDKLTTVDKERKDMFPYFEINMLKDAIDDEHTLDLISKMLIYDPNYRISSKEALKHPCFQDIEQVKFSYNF

[7] = target: Protein kinase 7 (PK7), Plasmodium falciparum 3D7 (PF3D7_0213400) (UniProt Q7YTF7); experiment: inhibition of Plasmodium PK7 catalytic activity – biochemical, TCAMS antimalarial set, Kinase-Glo luminescence (AID 1159587); conditions: recombinant PfPK7, Kinase-Glo ATP depletion luminescence
Sequence of Protein kinase 7 (PK7), Plasmodium falciparum 3D7 (PF3D7_0213400) (Q7YTF7 1-343): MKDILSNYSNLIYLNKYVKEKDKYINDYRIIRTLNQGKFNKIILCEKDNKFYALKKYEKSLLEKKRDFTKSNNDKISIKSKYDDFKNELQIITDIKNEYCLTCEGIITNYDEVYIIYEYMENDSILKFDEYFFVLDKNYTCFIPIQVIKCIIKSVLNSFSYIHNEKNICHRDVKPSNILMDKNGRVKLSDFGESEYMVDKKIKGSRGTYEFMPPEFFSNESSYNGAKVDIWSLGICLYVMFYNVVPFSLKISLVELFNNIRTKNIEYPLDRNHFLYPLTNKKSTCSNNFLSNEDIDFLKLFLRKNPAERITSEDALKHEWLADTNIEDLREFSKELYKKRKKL

[8] = target: Calcium-dependent protein kinase 4 (Plasmodium falciparum (isolate 3D7)) (UniProt Q8IBS5); experiment: PfCDPK4 kinase inhibitors, biochemical, TCAMS library (AID 1159588; cut-off not given, nearly all actives have IC50 up to about 0.91 µM); conditions: recombinant PfCDPK4, Kinase-Glo ATP depletion luminescence
Sequence of Calcium-dependent protein kinase 4 (Plasmodium falciparum (isolate 3D7)) (Q8IBS5 whole entry, looked up): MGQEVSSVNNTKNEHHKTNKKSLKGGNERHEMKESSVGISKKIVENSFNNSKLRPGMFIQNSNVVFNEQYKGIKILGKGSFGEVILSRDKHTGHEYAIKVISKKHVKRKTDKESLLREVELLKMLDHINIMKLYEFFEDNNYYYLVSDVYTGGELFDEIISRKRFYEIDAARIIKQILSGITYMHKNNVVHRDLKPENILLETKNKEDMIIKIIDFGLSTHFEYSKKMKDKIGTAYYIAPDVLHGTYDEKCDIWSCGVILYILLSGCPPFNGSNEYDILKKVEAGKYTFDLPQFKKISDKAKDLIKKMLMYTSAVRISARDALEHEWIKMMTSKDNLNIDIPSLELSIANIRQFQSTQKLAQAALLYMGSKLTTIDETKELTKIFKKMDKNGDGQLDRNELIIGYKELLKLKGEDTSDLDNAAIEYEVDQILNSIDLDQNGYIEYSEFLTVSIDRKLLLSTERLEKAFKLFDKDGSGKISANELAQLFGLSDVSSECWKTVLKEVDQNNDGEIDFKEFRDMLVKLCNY

[9] = tested on: Aerobactin synthetase IucA (Klebsiella pneumoniae); experiment: inhibition of K. pneumoniae IucA enzyme – biochemical, Tocris library, absorbance (AID 1345561); conditions: purified IucA enzyme assay, absorbance (OD) read-out; stronger effect = lower value;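 tested at 8 µM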;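 note: 100% = enzyme without compound and 0% = no enzyme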
[10] = selective SMN2 exon splicing luciferase activators – cell-based, SMN2/SMN1 luciferase reporters (AID 1598); conditions: SMN2 vs SMN1 luciferase splicing reporter cells, at 10 µM; SMN1 luciferase ratio: measured here: SMN1 luciferase reporter average; SMN2 luciferase ratio: measured here: SMN2 luciferase reporter average, stronger effect = higher value; SMN2/SMN1 luciferase ratio: stronger effect = higher value
[11] = viability loss in pontine glioma line – cell-based, SU-DIPG-XVII, MIPE5.0, CellTiter-Glo, qHTS, dose response (AID 1347060; cut-off not given, nearly all actives have AC50 up to about 26 µM;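 for AC50: cells exposed to compound for 48 hours before viability readout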); conditions: CellTiter-Glo ATP luminescence
[12] = viability loss in pontine glioma line – cell-based, SU-DIPG-IV, MIPE4.0, CellTiter-Glo, qHTS, dose response (AID 1347063; cut-off not given, nearly all actives have AC50 up to about 30 µM;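 note: compound exposure lasted 48 hours before the viability readout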); conditions: CellTiter-Glo ATP luminescence
[13] = growth inhibition of DIPG cells – cell-based, MIPE4.0 library, CellTiter-Glo luminescence, qHTS (AID 1347066; cut-off not given, nearly all actives have AC50 up to about 30 µM;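 note: cells exposed to compound for 48 hours before readout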); conditions: SU-DIPG-VI viability, CellTiter-Glo ATP luminescence
[14] = JHH-DIPG-1 glioma cell viability, MIPE5.0 library, CellTiter-Glo luminescence, qHTS (AID 1347067; cut-off not given, nearly all actives have AC50 up to about 26 µM;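 note: cells exposed to compound for 48 hours before readout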); conditions: JHH-DIPG-1 glioma viability, CellTiter-Glo ATP luminescence
[15] = growth inhibition of DIPG cells – cell-based, MIPE5.0 library, qHTS (AID 1347068; cut-off not given, nearly all actives have IC50 up to about 30 µM;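 for IC50: cells exposed to compound for 48 hours before viability readout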); conditions: SU-DIPG-XXV viability
[16] = chitosan synthesis blockers in C. neoformans – flow cytometry, Cibacron Brilliant Red staining (AID 1347148); conditions: Cryptococcus neoformans chitosan, stronger effect = lower value; at 10 µM unless noted;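 note: compound exposure lasted three days at 37 degrees C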
[17] = viability loss in pontine glioma line – cell-based, SU-DIPG-XIII, MIPE4.0, CellTiter-Glo, qHTS, dose response (AID 1347061; cut-off not given, nearly all actives have AC50 up to about 37 µM;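 note: cells exposed to compound for 48 hours before readout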); conditions: CellTiter-Glo ATP luminescence
[18] = viability loss in pontine glioma line – cell-based, SU-DIPG-XIII, MIPE5.0, CellTiter-Glo, qHTS, dose response (AID 1347064; cut-off not given, nearly all actives have AC50 up to about 23 µM;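 for AC50: cells exposed to compound for 48 hours before the viability read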); conditions: CellTiter-Glo ATP luminescence
[19] = viability loss in pontine glioma line – cell-based, SU-DIPG-XXV, MIPE5.0, CellTiter-Glo, qHTS, dose response (AID 1347065; cut-off not given, nearly all actives have AC50 up to about 26 µM;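 note: cells exposed to compound for 48 hours before ATP readout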); conditions: CellTiter-Glo ATP luminescence
[20] = viability loss in pontine glioma line – cell-based, JHH-DIPG-1, MIPE4.0, CellTiter-Glo, qHTS, dose response (AID 1347062; cut-off not given, nearly all actives have AC50 up to about 27 µM;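 for AC50: cells exposed to compound for two days before readout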); conditions: JHH-DIPG-1 viability, CellTiter-Glo ATP luminescence

C=C[C@H]1CN2CC[C@H]1C[C@H]2[C@H](O)c1ccnc2ccccc12
active: growth inhibition [4] 100%
inactive: growth inhibition [1] 3% | inhibition [2] 9% | inhibition [3] 2% | outcome [5] | outcome [6] | outcome [7] | outcome [8]

C=C[C@H]1CN2CC[C@H]1C[C@@H]2[C@@H](O)c1ccnc2ccccc12
active: growth inhibition [4] 101%
inactive: growth inhibition [1] 2% | inhibition [2] -7% | inhibition [3] 3% | outcome [5] | outcome [6] | outcome [7] | outcome [8]

C=CCN1CC[C@]23c4c5ccc(O)c4O[C@H]2C(=O)CC[C@@]3(O)[C@H]1C5
inactive: remaining activity [9] 101%

CC[C@@]1(O)C(=O)OCc2c1cc1n(c2=O)Cc2cc3ccccc3nc2-1
active: SMN2/SMN1 luciferase ratio [10] 1.74 | AC50 [11] 16.6 nM | AC50 [12] 46.9 nM | AC50 [14] 1480 nM
inactive: remaining activity [9] 122% | outcome [13] | outcome [15] | fold fluorescence [16] 6.75 [at 143.5 µM]
0.26: SMN2 luciferase ratio [10]
0.16: SMN1 luciferase ratio [10]

O=C1CC[C@@]2(O)[C@H]3Cc4ccc(O)c5c4[C@@]2(CCN3CC2CC2)[C@H]1O5
inactive: outcome [11] | outcome [17] | outcome [12] | outcome [18] | outcome [19] | outcome [13] | outcome [14] | outcome [15]

CC[C@@H](CO)NC(=O)[C@@H]1C=C2c3cccc4[nH]cc(c34)C[C@H]2N(C)C1
inactive: remaining activity [9] 127%

CC[C@H]1CN2CC[C@H]1C[C@@H]2[C@@H](O)c1ccnc2ccc(OC)cc12
active: growth inhibition [1] 95% | growth inhibition [4] 100%
inactive: inhibition [2] -3% | inhibition [3] 1% | outcome [5] | outcome [6] | outcome [7] | outcome [8]

Cc1nccc2c1[nH]c1ccccc12
inactive: remaining activity [9] 108%

COc1ccc(C[C@H]2NC[C@H](O)[C@H]2OC(C)=O)cc1
active: growth inhibition [1] 98% | growth inhibition [4] 100%
inactive: inhibition [2] 39% | inhibition [3] 6% | outcome [5] | outcome [6] | outcome [7] | outcome [8] | remaining activity [9] 125% | fold fluorescence [16] 11.2 [at 188.5 µM]

O=c1c2ccccc2[se]n1-c1ccccc1
inactive: fold fluorescence [16] 9.59 [at 182.4 µM]

CC(C)CC(N(C)C)C1(c2ccc(Cl)cc2)CCC1 (configuration not stated)
active: AC50 [17] 23500 nM
inactive: outcome [11] | outcome [20] | outcome [12] | outcome [19] | outcome [13] | outcome [14] | outcome [15]

COC1=C[C@@H]2[C@@H]3Cc4ccc(OC)c(O)c4[C@]2(CCN3C)CC1=O
active: AC50 [17] 3320 nM | AC50 [12] 935 nM
inactive: outcome [18] | outcome [19] | outcome [13] | outcome [14] | outcome [15]

COc1cc([C@@H]2c3cc4c(cc3[C@@H](O)C3COC(=O)C32)OCO4)cc(OC)c1O (some centres not stated)
active: AC50 [11] 263 nM | AC50 [18] 525 nM | AC50 [19] 417 nM | IC50 [15] 332 nM

CC1=C(O)C(=O)C=C2C1=CC=C1[C@@]2(C)CC[C@@]2(C)[C@@H]3C[C@](C)(C(=O)O)CC[C@]3(C)CC[C@]12C
active: AC50 [11] 2090 nM | AC50 [17] 3320 nM | AC50 [20] 2640 nM | AC50 [12] 1320 nM | AC50 [18] 2350 nM | AC50 [19] 1660 nM | AC50 [13] 1180 nM | AC50 [14] 934 nM | IC50 [15] 11800 nM

COc1cc(OC)c(OC)cc1C=O
inactive: outcome [17] | outcome [20] | outcome [12] | outcome [13]

O=C1C=CC(=O)c2c(O)cccc21
active: fold fluorescence [16] 2.01 [at 287.1 µM]

O=C1C=C2C(=CCOC2O)O1 (configuration not stated)
active: SMN2/SMN1 luciferase ratio [10] 2.76
0.46: SMN2 luciferase ratio [10]
0.26: SMN1 luciferase ratio [10]

— PubChem BioAssay
